SENP6 inh: inhibitors of human SENP6 protease. Q9GZR1. Recombinant SENP6 catalytic domain, aminoluciferin luminescence. inhibition, % at 10 µM. 330,000 compounds, 1.8% hits. AID 2599;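 active = inhibition above about 50% at the single tested dose, limit read from the data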;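 note: plate controls were DMSO wells with enzyme for no effect and DMSO wells lacking enzyme for full effect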
SENP8 block-1: SENP8 (human) protease inhibition. inhibition, % at 20 µM. recombinant SENP8, Nedd8 substrate fluorescence. AID 602440. 360,000 compounds, 0.64% hits; in the data active = inhibition mostly above about 40%, no sharp cut-off; inactive = mostly below about 27%
PPC-1+TRAIL kill: kills PPC-1 cancer cells in the presence of TRAIL. AID 1443. 220,000 compounds, 0.41% hits. PPC-1 cells + TRAIL, ATPLite viability luminescence. cell killing (% activity), % at 4 µM or 5 µM;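 active = cell killing above 50% in the first pass at 4 µM, then a duplicate retest at 5 µM averaging 50% or more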;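 note: plate controls were cells with TRAIL plus DMSO for no effect and medium-only wells lacking cells for full effect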
TRAIL sens C8: sensitizes caspase-8 expressing cells to TRAIL. inhibition (viability loss, TRAIL sensitization), % at 10 µM. 360,000 compounds, 1% hits. NB7+C8 cells + TRAIL, ATPlite viability luminescence;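 active = compounds causing at least 50% loss of cell viability in the single-dose screen, relative to plate controls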
SENP7 inh: inhibitors of human SENP7 protease; Q9BQF6; recombinant SENP7, Z-RLRGG-aminoluciferin luminescence, 40 min; inhibition, % at 5 µM; 330,000 compounds, 1.5% hits;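 active = inhibition above about 50% at the single test dose, limit read from the data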;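 note: plate controls were DMSO with enzyme for no effect and no enzyme buffer wells for full effect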
Target sequence (Q9BQF6 706-1050 limits assumed): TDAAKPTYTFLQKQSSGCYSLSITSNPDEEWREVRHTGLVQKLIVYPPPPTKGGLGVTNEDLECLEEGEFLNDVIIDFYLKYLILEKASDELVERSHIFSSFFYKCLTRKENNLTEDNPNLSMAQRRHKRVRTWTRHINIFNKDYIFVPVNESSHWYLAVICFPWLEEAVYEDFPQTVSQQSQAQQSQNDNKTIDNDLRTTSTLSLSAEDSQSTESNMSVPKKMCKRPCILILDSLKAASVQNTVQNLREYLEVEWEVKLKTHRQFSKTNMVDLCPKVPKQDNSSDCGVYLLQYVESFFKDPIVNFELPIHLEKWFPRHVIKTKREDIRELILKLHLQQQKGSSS
SENP8 block-2: blocks the human protease SENP8. purified SENP8, Z-RLRGG-aminoluciferin cleavage, luminescence. inhibition, % at 10 µM. 330,000 compounds, 1.2% hits. AID 2540; in the data active = inhibition above about 50%
SENP8 confirm: human SENP8 inhibition, confirmed | AID 488912 | shares compounds with SENP7 inh | inhibition, % at 12.5 µM | Recombinant SENP8, Z-RLRGG-aminoluciferin luminescence, 60 min | 6,200 compounds, 40% hits;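 active = mean inhibition across replicates above about 50%, limit read from the data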
SENP6 confirm: human SENP6 inhibition, confirmed. shares compounds with SENP7 inh. recombinant SENP6, Z-RLRGG-aminoluciferin luminescence. inhibition, % at 12.5 µM. 6,200 compounds, 58% hits
SENP7 confirm: human SENP7 inhibition, confirmed; shares compounds with SENP7 inh; 6,200 compounds, 69% hits; AID 488917; inhibition, % at 12.5 µM; recombinant SENP7, Z-RLRGG-aminoluciferin luminescence, 40 min
Casp3 SENP sel: inhibits human caspase-3 in SENP selectivity test | shares compounds with SENP7 inh | purified caspase-3, Z-DEVD-aminoluciferin luminescence, 60 min | inhibition, % at 12.5 µM | 6,200 compounds, 60% hits | AID 488918;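 active = mean inhibition above about 50%, limit read from the data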;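 note: plate controls were enzyme with DMSO for no effect and wells without caspase-3 for full effect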
SENP luc ctr: interferes with luciferase luminescence in SENP counter-screen; shares compounds with SENP7 inh; Pre-incubated SENP8/Z-RLRGG-aminoluciferin, luciferase luminescence interference; inhibition, % at 12.5 µM; 6,200 compounds, 39% hits;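 active = mean inhibition above about 50% when retested at one dose, limit read from the data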;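 note: plate controls were DMSO wells with completed reaction for no effect and substrate without enzyme for full effect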
Active calls of the source: *; . = no result given. A selection: hits, their analogues and other compounds. The true share with any hit is near 3%.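 Rule for the calls, unless noted: active = mean inhibition above about 50% in the one-dose retest (limit read from the data); inactive = the rest.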

SMILES	SENP6 inh	SENP8 block-1	PPC-1+TRAIL kill	TRAIL sens C8	SENP7 inh	SENP8 block-2	SENP8 confirm	SENP6 confirm	SENP7 confirm	Casp3 SENP sel	SENP luc ctr
O=C(N[C@H](CO)c1ccccc1)[C@H]1O[C@@H](n2ccc(=O)[nH]c2=O)[C@H](O)[C@@H]1O	.	9.5	.	9.5	.	.	.	.	.	.	.
Cc1cccc(N=Nc2cnc(N)s2)c1	55.5*	11.9	-0.2	-0.3	46.5	18.1	51.7*	43.6	69.6*	24.4	21.5
COC(=O)c1sccc1NC(=O)Cc1ccc(OC)cc1	51.3*	12.7	-17.9	0.7	42.2	23.2	48.7	43.8	79.2*	62.7*	57.9*
N/C(=N\OC(=O)c1ccc(Cl)cc1)c1ccn[nH]1	73.0*	9.8	.	83.2*	79.0*	58.4*	80.0*	77.1*	91.9*	87.0*	82.9*
C[C@@H]1CCCN1[C@H]1CS(=O)(=O)N[C@@H]1COCc1ccccc1	.	10.9	.	2.9	.	.	.	.	.	.	.
COC(=O)[C@]12CCCCC=C1N(Cc1ccccc1)C(=O)[C@H](CC(=O)N1CCC(c3ccccc3)CC1)C2	.	25.9	.	31.2	.	.	.	.	.	.	.
O=C(Nc1ccc2ccccc2c1)c1ccc(Cl)cc1	41.0	9.0	.	57.5*	50.9*	-2.5	-8.2	15.2	32.9	67.2*	12.9
O=C(Oc1ccccc1)c1ccc(NC(=O)c2ccco2)cc1	7.3	5.1	19.1	1.0	90.6*	66.4*	33.1	65.5*	84.8*	77.7*	36.1
COc1ccccc1C(=O)C1CCCN(C(=O)c2ccco2)C1 (stereo not drawn)	-3.9	13.0	.	-7.4	-0.9	3.7	.	.	.	.	.
COc1ccc(NC(=O)CSc2nnc3n2CCCCC3)cc1	-12.4	7.5	0.2	4.3	9.0	-8.8	.	.	.	.	.
c1ccc(Cn2ncc3c(N4CCCCC4)ncnc32)cc1	-2.8	15.7	5.4	9.2	5.2	5.6	.	.	.	.	.
CCc1ccc(OCC(=O)N/N=C2\CC(=O)c3ccccc32)cc1	53.5*	41.2*	-14.9	-1.7	16.8	24.1	28.0	66.1*	15.8	17.5	3.5
COC(=O)c1cccc(NC(=O)/C=C/c2cccc([N+](=O)[O-])c2)c1	-7.1	15.9	25.8	14.6	-4.3	-16.0	.	.	.	.	.
COc1cccc(-c2nc3ccccc3s2)c1	92.3*	-13.8	35.5	38.6	96.4*	95.2*	96.5*	98.5*	102.4*	95.2*	94.6*
CCOc1ccc(S(=O)(=O)c2cn(C)c3cc(OC)c(OC)cc3c2=O)cc1	-1.1	-26.6	.	5.9	10.7	-8.4	.	.	.	.	.
COc1cccc(/C=N/NC(=O)c2cnccn2)c1O	2.8	19.8	28.8	21.8	1.0	-1.4	.	.	.	.	.
Cc1nc2ccc(NC(=O)c3sccc3C)cc2s1	84.9*	16.4	27.5	19.5	69.3*	59.9*	70.7*	70.7*	90.0*	80.6*	73.1*
Cc1ccccc1CC(=O)Nc1ccc(C(=O)N2CCCC2)cc1	41.0	8.3	.	16.0	54.5*	17.1	43.8	39.8	69.0*	77.6*	53.2*
CN1C(=O)/C(=C/c2ccc(OC(=O)c3ccco3)cc2)SC1=S	72.5*	20.1	.	37.6	79.1*	75.0*	28.1	21.4	19.0	47.3	45.2
CCc1nnc(NC(=O)c2ccc(-c3ccccc3Cl)o2)s1	33.0	-228.4	-9.6	-17.3	68.1*	10.2	4.6	2.9	1.4	8.6	-2.7
CC(C)c1cc(C(=O)Nc2cccc(Cl)c2)no1	89.0*	17.6	-0.3	-13.6	90.9*	88.6*	94.4*	95.9*	101.7*	91.7*	87.6*
CCCCN(C(=O)Cc1ccc(S(=O)(=O)N2CCOCC2)s1)c1c(N)n(CC(C)C)c(=O)[nH]c1=O	-15.5	-108.7	.	-12.9	-10.2	-7.8	.	.	.	.	.
